From PubChem BioAssay AID1347426 (Functional Genomics Laboratory (NCATS/FGL), 2020)
The campaign covered roughly 31,000 sequences. About 1,400 (4.5%) were called active. Shown is part of a subset that was picked to be rich in actives. Values without a mark were called inactive.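 Rule for the calls: active = median seed-adjusted z-score above 1 or below -1; inactive = the rest.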

Test: Novel Modifiers of Survival Motor Neuron (SMN) Protein: Gene Identification via Genome-wide siRNA Screen;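 note: luminescence tracks full-length SMN protein made from the SMN2 reporter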
Details: HEK293T SMN2-luciferase reporter, siRNA knockdown, 72 h; actives lie on both sides
Description: Spinal muscular atrophy (SMA) is the most common neuromuscular autosomal recessive disorder and one of the leading genetic causes of infant death. SMA results from mutations inducing loss of function or deletion in the survival of motor neuron-1 gene (SMN1), leading to deficiency of the survival motor neuron (SMN) protein. Although a second nearly identical gene, SMN2, is retained in humans, its expression primarily produces an aberrantly spliced isoform that is largely unstable and quickly degraded. We performed a genome-wide RNAi screen using a cell-based reporter assay to identify genes and pathways that modulate SMN protein stability. The screen identified over 200 genes that led to the greatest increase or decrease in luciferase expression.
Using HEK293T cells stably expressing a luciferase reporter that combines the promoter and splicing based cassettes in tandem with the major portion of the native SMN2 cDNA with luciferase, we performed a genome-wide RNAi screen to identify modulators of SMN protein levels. Luciferase is expressed when full-length SMN protein is generated with luminescence signal proportional to SMN protein levels. Our luciferase-based reporter assay was used to screen Ambion Silencer Select Human Druggable Genome siRNA library (10418 genes, 3 unique siRNAs per gene) using lipid-based reverse transfection.
Briefly, 1 pmol of each siRNA was spotted to a well of a 384-well plate (Corning, Corning, NY) and 20 microL of serum-free DMEM containing […] of Lipofectamine RNAiMax (Life Technologies, Carlsbad, CA) was then added to each well. Transfected cells were maintained at 37 degrees C in 5% CO2 for 72 hours, 20 microL of ONE-Glo Reagent (Promega) was added to wells for luciferase quantification. Raw luminescence reads were normalized to Ambion(R) Silencer(R) Negative Control #2 siRNA, then log10 transformed. A robust statistical measure of median absolute deviation (MAD) to standardize siRNA activities from each screen. Common Seed Analysis was used to help prioritize clean hits as opposed to those appearing to arise from seed based off-target effects. Candidate modulators were defined as the genes having a MAD score greater than 1.0 or less than -1.0.
GAAGGACAUGUACAAGAAATT against ITPKA gave a median seed-adjusted z-score of -0.136.
For CGUAAAUCCCUAAUCUUUATT against FOXJ1, the median seed-adjusted z-score was -0.553.
GGAGGAAUCUUGGUCCUUATT against SLC11A2 showed a median seed-adjusted z-score of -0.157.
Sequence AAUCAGAUCAAAAACAUAATT against TNFRSF10C has a median seed-adjusted z-score of 0.
In the case of CGCCGACUCUAUUCAUGCATT against RAB22A, the median seed-adjusted z-score is reported as 0.321.
GGAUAUAGCUGGUGACCCATT against PCDH7 gave a median seed-adjusted z-score of 0.192.
In the case of GGACAGAUCUGCAAAGAGATT against CETP, the median seed-adjusted z-score is reported as 0.
In the case of GCUACUCCCUGAUUCAGAATT against SLC2A7, the median seed-adjusted z-score is reported as -0.0337.
GCCCUGAUUUGUGCAAUGATT against PPP1R16B gave a median seed-adjusted z-score of -0.892.
Work on CAAUAGAUCAAGUUAUACATT against KPNA5 yielded a median seed-adjusted z-score of -0.174.
With CCUUUACUACGUGUGCACATT against POLR2I the median seed-adjusted z-score was -3.27 (active).
Sequence GGGACGAUAUUUUAUGCAUTT against AHRR has a median seed-adjusted z-score of -0.636.
For GCAACAAGACGGAAUUGGATT against SFRS3, the median seed-adjusted z-score was 2.74 (active).
For GGCUACAAGUAGAGAGUUUTT against ESPL1, the median seed-adjusted z-score was 0.871.
In the case of GCAGUUAUUGGUACUAAUATT against MOAP1, the median seed-adjusted z-score is reported as 0.0405.
CCCUAAAUGUAUCUCGGAATT against GRIN3A gave a median seed-adjusted z-score of 0.241.
For GGGAGAGUGUGCUACGAAATT against NEIL1, the median seed-adjusted z-score was -0.168.
Work on GGGCAGAAUUGGAAUGCGATT against CNTNAP4 yielded a median seed-adjusted z-score of -0.414.
With GGUGUUUGAUAUACAGAGGTT against RABL2A the median seed-adjusted z-score was 0.794.
For GUUACGCCCUGAUUCUAAATT against MAT2A, the median seed-adjusted z-score was -1.9 (active).
In the case of CAGUGUUCGUUCAACCCUATT against ZNF665, the median seed-adjusted z-score is reported as 1.13 (active).
For GGCCGUUUGUCAUUCCCUUTT against CBFA2T3, the median seed-adjusted z-score was -0.135.
With CGAUAAUCUGGGCUACAGATT against ADD1 the median seed-adjusted z-score was -0.0129.
Work on UCGAGGAAAUGAUCCGGGATT against GALE yielded a median seed-adjusted z-score of -0.153.
In the case of CCGCUGAACCUGUUGAAGATT against SGMS2, the median seed-adjusted z-score is reported as -0.492.
With GGCGCACGCUUUUCUCUAATT against ACTR1A the median seed-adjusted z-score was 1.28 (active).
With GGUUAGAAGAGGUGUCUAATT against NUMB the median seed-adjusted z-score was -0.599.
CAGGUGAUGUGAUAUCAUATT against VGLL2 gave a median seed-adjusted z-score of -0.0234.
In the case of ACUUUGCAAUCGCUCAAAATT against NPTX1, the median seed-adjusted z-score is reported as -0.117.
Sequence GGACCACAAGGGAAUACAATT against KHDRBS1 has a median seed-adjusted z-score of 0.0916.
